# Test results as given in PubChem BioAssay.
# A number with no mark means an inactive call.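 Rule for the calls, unless noted: active = GFP response above 150% of the DMSO control; inconclusive = Fewer than 70 cells counted for a yeast strain; inactive = the rest.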
# Legend:
# [1] = modulators of MEP2-GFP levels in yeast, confirmation, S. cerevisiae, flow cytometry GFP, cherry picks (AID 2272);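 note: ratio of well signal to plate DMSO mean so 100% equals DMSO level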; conditions: S. cerevisiae MEP2-GFP strain, 3 h, at 10 µM, active compounds read high
# [2] = AGP1-GFP expression modulators, hit retest, confirmation, cell-based, flow cytometry, S. cerevisiae, cherry picks (AID 2273;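 active = GFP response above 150% of the DMSO level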;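 note: median GFP channel fluorescence over the whole cell population gate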); conditions: S. cerevisiae AGP1-GFP strain, 3 h, at 10 µM
SMILES,GFP response vs DMSO [1] [%],"GFP response, % of DMSO [2] [%]"
O=C1NC(=O)N(CCC2=CCCCC2)C(=O)/C1=C/c1cccs1,96.2,84
CCCCn1c(=O)c(C(=O)Nc2ccsc2C(=O)OC)c(O)c2ccccc21,101,102
C#CCOc1cc(C2C3=C(COC3=O)Nc3cc4c(cc32)OCO4)ccc1OC (centres undefined),117,103
CC1(C)OC(c2ccccc2)=C/C(=C/C=C2C(=O)NC(=S)NC2=O)O1,145,92.3
C[C@]12CCC(=O)C(O)=C1CC[C@@H]1[C@@H]2CC[C@]2(C)C(=O)CC[C@@H]12,102,101
CN1C(=O)C(=Cc2ccc(SC3CCCCC3)o2)C(=O)N(C)C1=O,98.8,101
O=C1NC(=O)N(CCc2ccc(F)cc2)C(=O)/C1=C/c1ccco1,94.4,99.8
O=C1NC(=O)N(Cc2ccco2)C(=O)/C1=C/c1ccc(-c2cccc([N+](=O)[O-])c2)o1,94.7,90.9
O=C1NC(=O)N(c2ccccc2)C(=O)/C1=C\c1ccc([N+](=O)[O-])o1,108,104
O=c1oc2ccccc2c(O)c1[C@H]1c2ccc(O)cc2Oc2c1c(=O)oc1ccccc21,102,90.4
O=C1NC(=S)N(c2ccccc2)C(=O)/C1=C/c1ccco1,122,103
CCC(C)N1C(=O)/C(=C\c2cnc(N(C)C)nc2)C(=O)NC1=S (centres undefined),104,97.2
